The target in test [1] is Lysosomal acid glucosylceramidase (Homo sapiens) (UniProt P04062). The experiment in a line: Glucocerebrosidase-p2 (AID 348; in the data active = potency below about 10 µM; also: potency is read from the fitted curve at half-maximal effect). Particulars: purified GBA, blue fluorogenic substrate, 40 min. The method in brief:
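Compounds titrated from 0.6 nM upwards against 0.2 nM enzyme in pH 5.9 citric acid/KH2PO4, taurocholate, tween-20; blue fluorogenic substrate 80 uM, 40 min room temperature, stopped and read Ex 365/Em 440 for AC50.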

Test [2] in a line: AP1 Signaling Pathway (AID 357).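 Also: ME-180 reporter cells stimulated with EGF at its EC50 level; % is scaled to controls: 0 for no effect and ±100 for the full control effect.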 The following applies: ME-180 AP-1-bla reporter, EGF-induced, beta-lactamase ratio, 5 h; at 7.69 µM (top of the series) unless noted. A digest of the protocol:
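Beta-lactamase reporter under AP-1 response element, ME-180 background. Stimulus: EC50 EGF. Compound exposure 5 h, 37 °C. Detection: CCF4, 2.5 h RT, 460/530 nm. Values: AC50 from titration.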

The nature of test [3]: NFAT Signaling Pathway (AID 444).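 Also: carbachol stimulus at about its EC50 of 1 µM final; % is scaled to controls: 0 for no effect and ±100 for the full control effect.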 The following applies: Jurkat NFAT-bla M1, carbachol, beta-lactamase ratio, 5 h; at 7.69 µM (top of the series) unless noted. The method in brief: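 Jurkat cells carrying an NFAT-driven β-lactamase reporter and co-transfected muscarinic M1 receptor were treated with compound plus carbachol (1 uM final, an EC50 level) for 5 h at 37 °C. CCF4 loading followed for 1 h at RT; 460/530 nm ratio gave %activity.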

Test [4] can be described thus: Stat Signaling Pathway (AID 446).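 Also: ME-180 cervical cancer cells given 40 pM IL-6 alongside compound; SIE-controlled beta-lactamase reporter measured as 460/530 nm FRET emission ratio; % is scaled to controls: 0 for no effect and ±100 for the full control effect.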 The following applies: ME-180 SIE beta-lactamase reporter, IL-6 stimulated, 5 h; at 7.69 µM (top of the series) unless noted. A digest of the protocol: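 ME-180 cells carrying a SIE-driven beta-lactamase reporter are stimulated with 40 pM IL-6 for 5 h at 37C in the presence of compound. The 460/530 nm FRET substrate ratio is read after 2.5 h at RT. Data are normalised to 300 pM IL-6 and to 125 nM JAK inhibitor controls.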

Test [5] concerns the target Glucocorticoid receptor (Homo sapiens) (UniProt P04150). The test is described as follows: GR-EFC Redistribution (AID 451; calls by dose curve; also: potency is read from the fitted curve at half-maximal effect). Particulars: CHO-K1 GR-EFC translocation, beta-gal luminescence, 2 h. A digest of the protocol:
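CHO-K1 cells stably expressing nuclear-localized β-gal enzyme acceptor and GR fused C-terminally to the enzyme donor fragment; ligand-driven nuclear translocation restores β-gal by complementation. Compounds titrated up to 46 uM final, 2 h at 37 °C; luminescence read.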

Test [6] has as its target Mitogen-activated protein kinase 10 (Mus musculus) (UniProt Q61831). The experiment in a line: JNK3 AlphaScreen Assay (AID 530).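 Also: kinase came from lysate of stimulated human HepG2 cells; signal reports phosphorylation of biotinylated GST-cJun 1-79 at Ser73 with 10 µM ATP; % is scaled to controls: 0 for no effect and ±100 for the full control effect.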 Particulars: JNK3 lysate, c-Jun phosphorylation; series mostly up to 57.1 µM. A digest of the protocol: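 Inhibitors reduce antibody binding to phosphorylated biotin-cJun, lowering AlphaScreen luminescence. Lysates from HepG2 cells pre-activated by IL-1beta plus TNF-alpha supplied JNK3; compounds were titrated.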
(Alpha assays give light when donor and acceptor beads are brought close together.)

Test [7] has as its target 3',5'-cyclic-AMP phosphodiesterase 4B (Homo sapiens) (UniProt Q07343). The test is described as follows: qHTS Assay for Inhibitors of PDE-IV (AID 607; active = well fitted activation curve with a large enough effect in the main read-out, with a control signal flat, not every such curve was filed as active; also: % of control where 0% means no effect). The following applies: HEK293 ACTOne CNG channel cells, membrane potential fluorescence; series mostly up to 22.9 µM. The method in brief:
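HEK293 ACTOne cells with CNG channel (1000/well), endogenous PDE4; membrane potential dye, compounds up to 22.9 uM final. Fluorescence Ex 535/Em 590; RO 20-1724 (100 uM final) as reference.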
A general note: In qHTS, concentration-response curves come from the screen itself.

A short description of test [8]: Primary qHTS for small molecule stabilizers of the endoplasmic reticulum resident proteome: Secreted ER Calcium Modulated Protein (SERCaMP) assay (AID 1508630; active = well fitted curve in the direction sought with a large enough effect; an effect the other way counts as inactive or inconclusive; also: % is scaled to controls: 0 for no effect and ±100 for the full control effect). Particulars: SH-SY5Y GLuc-SERCaMP (Gaussia luciferase released on ER calcium loss) secretion, thapsigargin, luminescence; series mostly up to 38.4 µM. A digest of the protocol: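 GLuc-SERCaMP-expressing SH-SY5Y cells, pretreated 16 h with compound, are challenged with thapsigargin to empty ER calcium stores; after 4 h, coelenterazine is added directly to the medium and luminescence is imaged.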

Test [9] addresses Cytochrome P450 3A4 (Homo sapiens) (UniProt P08684). The test is described as follows: qHTS Assay for Inhibitors and Substrates of Cytochrome P450 3A4 (AID 884; active = well fitted curve in the direction sought with a large enough effect; an effect the other way counts as inactive or inconclusive; also: nearly all actives have a fitted effect of over 50% in size; also: potency is read from the fitted curve at half-maximal effect). The following applies: recombinant CYP3A4, Luciferin-PPXE luminescence; series mostly up to 57.1 µM. A digest of the protocol: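 20 nM human CYP3A4 with 25 uM Luciferin-PPXE (at KM) in 200 mM KPO4, preincubated 10 min with compound; NADPH regeneration started a 60 min RT reaction. Luciferin detected by luminescence, normalized to 57 uM ketoconazole as full inhibition.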

For test [10] the target is unchanged. The experiment in a line: qHTS Assay for Activators of Cytochrome P450 3A4 (AID 885; active = well fitted curve in the direction sought with a large enough effect; an effect the other way counts as inactive or inconclusive; also: nearly all actives have a fitted effect of over 65% in size). Particulars: recombinant CYP3A4, Luciferin-PPXE luminescence, 60 min; series mostly up to 57.1 µM. A digest of the protocol: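 Human CYP3A4 (20 nM) with Luciferin-PPXE at 25 uM (its KM) in 200 mM KPO4; 10 min compound preincubation, then NADPH regeneration and 60 min reaction at RT. Luciferin read by luminescence; normalized to 57 uM ketoconazole full inhibition.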

Each structure is given as a SMILES string. Unmarked numbers belong to inactive results. Records with an inconclusive call do not appear. The source made the active and inactive calls. Unless noted, calls follow the shape of the dose curve; as a rule, active = well fitted curve in either direction with a large enough effect (not every such curve was filed as active); inconclusive = small, poorly fitted or top-dose-only effect, or another doubt; inactive = flat fitted curve, though single readings scatter.

Chain of 3',5'-cyclic-AMP phosphodiesterase 4B (Homo sapiens) (Q07343 whole entry, looked up): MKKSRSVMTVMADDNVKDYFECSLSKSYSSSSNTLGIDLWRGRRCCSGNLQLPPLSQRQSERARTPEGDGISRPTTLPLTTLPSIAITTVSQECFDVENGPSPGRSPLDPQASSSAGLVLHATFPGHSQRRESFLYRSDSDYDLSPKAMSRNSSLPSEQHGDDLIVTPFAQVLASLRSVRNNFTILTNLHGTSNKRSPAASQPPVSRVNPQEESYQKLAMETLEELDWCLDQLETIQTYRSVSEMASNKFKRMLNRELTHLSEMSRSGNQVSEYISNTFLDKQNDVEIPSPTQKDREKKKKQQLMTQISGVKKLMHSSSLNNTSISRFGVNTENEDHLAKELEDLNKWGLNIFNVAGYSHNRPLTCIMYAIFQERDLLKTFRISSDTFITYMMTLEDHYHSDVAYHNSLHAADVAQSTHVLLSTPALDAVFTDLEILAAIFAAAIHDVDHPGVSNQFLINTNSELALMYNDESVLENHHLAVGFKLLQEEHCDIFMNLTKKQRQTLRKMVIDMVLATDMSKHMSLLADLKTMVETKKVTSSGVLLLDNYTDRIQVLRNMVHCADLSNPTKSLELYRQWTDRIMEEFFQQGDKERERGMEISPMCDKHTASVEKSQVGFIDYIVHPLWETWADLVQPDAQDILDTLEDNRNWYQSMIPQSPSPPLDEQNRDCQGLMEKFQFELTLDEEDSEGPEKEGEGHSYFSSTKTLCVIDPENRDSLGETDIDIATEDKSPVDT
Chain of Lysosomal acid glucosylceramidase (Homo sapiens) (P04062 whole entry, looked up): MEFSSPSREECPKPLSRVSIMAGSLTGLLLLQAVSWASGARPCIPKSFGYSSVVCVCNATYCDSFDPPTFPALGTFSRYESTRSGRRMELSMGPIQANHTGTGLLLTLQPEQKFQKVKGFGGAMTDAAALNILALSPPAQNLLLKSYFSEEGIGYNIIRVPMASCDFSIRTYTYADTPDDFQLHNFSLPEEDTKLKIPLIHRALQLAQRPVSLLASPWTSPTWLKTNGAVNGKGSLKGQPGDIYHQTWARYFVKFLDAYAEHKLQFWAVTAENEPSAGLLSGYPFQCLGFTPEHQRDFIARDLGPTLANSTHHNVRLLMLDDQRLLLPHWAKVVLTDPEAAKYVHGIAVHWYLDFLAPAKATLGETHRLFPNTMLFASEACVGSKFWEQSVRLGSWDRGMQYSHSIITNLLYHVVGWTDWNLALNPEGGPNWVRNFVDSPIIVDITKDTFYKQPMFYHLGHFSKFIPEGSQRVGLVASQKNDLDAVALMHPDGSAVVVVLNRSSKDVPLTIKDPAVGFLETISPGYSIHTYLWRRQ
Chain of Cytochrome P450 3A4 (Homo sapiens) (P08684 whole entry, looked up): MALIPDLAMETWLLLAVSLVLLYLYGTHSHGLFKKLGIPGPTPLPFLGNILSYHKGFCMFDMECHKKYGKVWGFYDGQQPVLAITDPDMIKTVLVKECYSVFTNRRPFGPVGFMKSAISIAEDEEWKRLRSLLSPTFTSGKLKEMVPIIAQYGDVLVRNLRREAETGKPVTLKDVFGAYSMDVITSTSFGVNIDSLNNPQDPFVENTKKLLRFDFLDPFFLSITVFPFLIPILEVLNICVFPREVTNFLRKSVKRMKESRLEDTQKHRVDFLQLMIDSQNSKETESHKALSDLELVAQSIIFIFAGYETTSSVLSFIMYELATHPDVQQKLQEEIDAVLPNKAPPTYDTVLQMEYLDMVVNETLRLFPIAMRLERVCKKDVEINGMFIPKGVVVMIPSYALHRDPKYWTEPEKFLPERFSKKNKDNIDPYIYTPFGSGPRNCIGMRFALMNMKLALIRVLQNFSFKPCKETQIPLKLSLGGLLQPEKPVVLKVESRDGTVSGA
Chain of Glucocorticoid receptor (Homo sapiens) (P04150 whole entry, looked up, the tested form may be a part): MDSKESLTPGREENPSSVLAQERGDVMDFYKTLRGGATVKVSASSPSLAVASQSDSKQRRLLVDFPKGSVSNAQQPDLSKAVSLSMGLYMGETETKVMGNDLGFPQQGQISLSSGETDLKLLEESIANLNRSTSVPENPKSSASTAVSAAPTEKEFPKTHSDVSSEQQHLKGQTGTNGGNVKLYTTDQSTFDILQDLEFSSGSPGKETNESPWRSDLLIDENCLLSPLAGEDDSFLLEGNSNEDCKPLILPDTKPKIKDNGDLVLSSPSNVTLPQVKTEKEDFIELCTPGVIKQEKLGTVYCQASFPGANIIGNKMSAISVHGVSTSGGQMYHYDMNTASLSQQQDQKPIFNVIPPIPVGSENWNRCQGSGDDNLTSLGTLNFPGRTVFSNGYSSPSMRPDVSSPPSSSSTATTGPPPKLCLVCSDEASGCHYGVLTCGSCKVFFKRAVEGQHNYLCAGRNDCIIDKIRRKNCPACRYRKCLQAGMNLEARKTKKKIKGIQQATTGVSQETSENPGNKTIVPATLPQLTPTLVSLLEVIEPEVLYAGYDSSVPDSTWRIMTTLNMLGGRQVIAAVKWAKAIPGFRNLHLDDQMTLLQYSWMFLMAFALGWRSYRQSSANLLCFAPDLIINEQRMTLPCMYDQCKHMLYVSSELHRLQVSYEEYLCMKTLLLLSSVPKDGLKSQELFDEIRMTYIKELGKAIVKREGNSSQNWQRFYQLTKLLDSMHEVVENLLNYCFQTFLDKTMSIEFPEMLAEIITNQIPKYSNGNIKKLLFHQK

As for `COCCn1c(=O)c(-c2ccc(F)cc2)nc2cnc(Oc3cccc(Cl)c3)nc21`, the values for the Potency in test [1] and in [5] were above 11.4 µM and above 46 µM, respectively. For the same compound, the activity change, negative = inhibition in test [2] was 1.58%; in test [3], -15.6%. In addition, the activity, negative = inhibition in [4] was -8.51%. The Potency result in test [6] and in test [7] was “inactive” in each case. In addition, the result in test [8] was inactive.
`O=C(c1ccco1)N1CCC2(CCCN(c3ncccn3)C2)CC1`: the Potency is above 11.4 µM in test [1] and above 46 µM in test [5]. Moreover, the activity change, negative = inhibition was 3.88% in test [2] and -1.96% in [3]. The activity, negative = inhibition in test [4] is -7%. Further, the Potency result in test [6] and in test [7] was “inactive” throughout. The result in test [8] was inactive.
On to `COc1ccc(C(=O)N2CCC[C@@]3(CCN(Cc4ccccc4OC)C3)C2)cc1`, for which the figures for the Potency in [1] and in test [5] were above 11.4 µM and above 46 µM, respectively. The activity change, negative = inhibition in [2] was 11.7%; in test [3] it was -18.6%. Moreover, the activity, negative = inhibition in test [4] is 5.47%. The Potency entry in test [6] and in [7] was “inactive” throughout. In addition, the result in test [8] was inactive.
On to `N#Cc1cccc(NC(=O)N2CC[C@@]3(CCCN(C(=O)c4csnn4)C3)C2)c1`, for which the Potency in test [1] is above 11.4 µM; in test [5], above 46 µM. Further, the activity change, negative = inhibition in test [2] was -20.4%; in [3] it was 10.2%. In [4], the activity, negative = inhibition was -5.12%. Moreover, the Potency result in [6] and in test [7] was “inactive” throughout. In addition, in test [8], the outcome was inactive.
Consider `COC(=O)N1CCC2(CCN(C(=O)Nc3ccc(OC)cc3)CC2)CC1`, for which the Potency in test [1] is above 11.4 µM; in [5] it was above 46 µM. For the same compound, the activity change, negative = inhibition in [2] is -1.58%; in [3], -8.6%. In addition, the activity, negative = inhibition in test [4] was 3.42%. Moreover, the Potency entry in test [6] and in [7] was “inactive” in each case. Besides, the result in test [8] was inactive.
For `COCC(=O)N1CCC2(CCN(Cc3cc(C(F)(F)F)cc(C(F)(F)F)c3)CC2)CC1`, the Potency is above 11.4 µM in test [1] and above 46 µM in test [5]. The activity change, negative = inhibition in [2] was 4.92%; in test [3] it was -3.18%. For the same compound, the activity, negative = inhibition in [4] was 8.32%. Besides, the Potency entry in test [6] and in [7] was “inactive” in each case. Moreover, the outcome in [8] was inactive.
`COC(=O)N1CCC[C@@]2(CCN(Cc3nccs3)C2)C1`: the Potency was above 11.4 µM in test [1] and above 46 µM in [5]. For the same compound, the activity change, negative = inhibition in test [2] was 1.72%; in test [3], 14.9%. Further, the activity, negative = inhibition in test [4] was -4.13%. In addition, the Potency result in [6] and in test [7] was “inactive” throughout. The result in [8] was inactive.
For `CC(=O)N1CCC2(CC1)CCN(C(=O)Nc1cccc(C#N)c1)CC2`, the Potency in test [1] is above 11.4 µM; in [5], above 46 µM. In addition, the values for the activity change, negative = inhibition in test [2] and in [3] were 4.49% and 8.82%, respectively. Besides, the activity, negative = inhibition in [4] is 3.47%. Besides, the Potency result in [6] and in test [7] was “inactive” in each case. Moreover, the outcome in [8] was inactive.
For the compound `O=C(c1cccc(F)c1)N1CCC[C@@]2(CCN(Cc3ccncc3)C2)C1`, the Potency is above 11.4 µM in test [1], above 46 µM in test [5] and 3.16 µM (active) in [9]. Further, the results for the activity change, negative = inhibition in test [2] and in [3] were -12% and -14.7%, respectively. In [4], the activity, negative = inhibition was -0.901%. Further, the Potency result in test [6], in [7] and in test [10] was “inactive” throughout. In addition, the outcome in test [8] was inactive.
As to `N#Cc1cccc(NC(=O)N2CCC3(CC2)CCN(C(=O)c2cnccn2)CC3)c1`, the Potency is above 11.4 µM in test [1] and above 46 µM in test [5]. Further, the results for the activity change, negative = inhibition in test [2] and in test [3] were -8.55% and -3%, respectively. The activity, negative = inhibition in test [4] is 2.13%. Further, the Potency result in [6] and in test [7] was “inactive” throughout. Besides, the result in test [8] was inactive.
On to `COc1ccc(NC(=O)N2CC3(CCN(C(=O)c4cccc(F)c4)CC3)C2)cc1`, for which the Potency in test [1] is above 11.4 µM; in [5], above 46 µM. In addition, the activity change, negative = inhibition in test [2] is -7.57%; in test [3], -1.23%. Besides, the activity, negative = inhibition in [4] was 0.388%. Further, the Potency result in [6] and in [7] was “inactive” throughout. Also, the outcome in test [8] was inactive.
For the compound `COc1ccccc1CCn1c(=O)c(C)nc2cncnc21`, the Potency is above 11.4 µM in [1] and above 46 µM in test [5]. For the same compound, the activity change, negative = inhibition in test [2] was -13.2%; in test [3], 6.15%. In addition, the activity, negative = inhibition in [4] was -13.1%. Further, the Potency result in test [6] and in test [7] was “inactive” throughout. Besides, the result in test [8] was inactive.
With `COCC(=O)N1CCC2(CC1)CCN(c1ccc(-c3ccccc3)cc1)CC2`, the Potency in test [1] is above 11.4 µM; in test [5], above 46 µM. For the same compound, the values for the activity change, negative = inhibition in test [2] and in test [3] were -8.62% and 2.65%, respectively. Further, the activity, negative = inhibition in test [4] was -21.1%. Further, the Potency entry in test [6], in test [7] and in [9] was “inactive” throughout. Also, the result in [8] was inactive.
As for `COc1ccc(C(=O)N2CCC3(CCN(Cc4nccs4)CC3)CC2)cc1`, the Potency is above 11.4 µM in [1] and above 46 µM in test [5]. Besides, the values for the activity change, negative = inhibition in test [2] and in test [3] were -14.6% and -8.01%, respectively. Also, the activity, negative = inhibition in test [4] was -11.9%. Moreover, the Potency entry in test [6], in test [7] and in [9] was “inactive” throughout. Besides, the result in test [8] was inactive.
On to `COc1ccc(C(=O)N2CCC3(CC2)CCN(c2cccc(-c4ccccc4)c2)CC3)cc1`, for which the values for the Potency in test [1] and in test [5] were above 11.4 µM and above 46 µM, respectively. Besides, the activity change, negative = inhibition in test [2] was 10.6%; in test [3] it was -6.4%. The activity, negative = inhibition in test [4] was -19%. In addition, the Potency entry in test [6] and in test [7] was “inactive” each time. In addition, the outcome in test [8] was inactive.
`O=C(c1cccc(F)c1)N1CCC2(CC1)CN(C(c1ccccc1)c1ccccc1)C2`: the Potency is above 11.4 µM in test [1] and above 46 µM in test [5]. Moreover, the activity change, negative = inhibition in test [2] was 16.8%; in test [3], -27.5%. In addition, in [4], the activity, negative = inhibition is -17.5%. Moreover, the Potency entry in [6] and in test [7] was “inactive” each time. In addition, in [8], the outcome was inactive.
For the compound `COc1ccc(C(=O)N2CCC3(CCN(C(=O)Nc4ccccc4)CC3)CC2)cc1`, the Potency in test [1] is above 11.4 µM; in test [5], above 46 µM. Also, the activity change, negative = inhibition in test [2] is 0.785%; in test [3], 6.48%. Further, in test [4], the activity, negative = inhibition was -6.61%. For the same compound, the Potency entry in test [6] and in test [7] was “inactive” throughout. Further, the outcome in [8] was inactive.

The values are drawn from PubChem BioAssay (NCATS).
